In PubChem BioAssay AID588850 (Sanford-Burnham Center for Chemical Genomics, 2011):
The whole screen tested about 360,000 compounds, of which about 3,100 (0.86%) were called active.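 How the source made its calls: active means at least 50% inhibition at 5 µM, scaled per plate between neutral and stimulator controls; inactive means the rest.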 For the sample, actives were picked, then their nearest neighbours and some compounds at random.

Assay: NF-kB reporter blockers in CF airway cells – cell-based, GFP fluorescence, uHTS, primary screen (AID 588850);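 further: PAF is a Pseudomonas aeruginosa culture filtrate used as stimulus; plate controls were PAF-stimulated DMSO wells for no effect and unstimulated DMSO wells for full effect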
Conditions: KKLEB NF-kB-GFP reporter, PAF-induced, GFP fluorescence overnight; at 5 µM; hits give high values

inhibition, active:
O=C(NNC(=O)c1ccccc1O)c1ccccc1O 61.7%
S=C(NN=Cc1ccccn1)Nc1ccccn1 73.7%
CN1c2ccc(C=O)c3c(C=O)ccc(c23)N(C)C1(C)C 88%
O=C(Nc1ncc([N+](=O)[O-])s1)C1COc2ccccc2O1 (stereo not given) 60.8%
COc1ccc(-c2ccc(CN3C(CC(C)C)C(=O)N(Cc4cn(CC5CCCCC5)nn4)CCS3(=O)=O)cc2)cn1 (stereo not given) 66.1%

inhibition, inactive:
COc1ccc(N(CC(=O)N/N=C/c2cccc3c2OCCO3)S(=O)(=O)c2ccc(NC(C)=O)cc2)cc1 -5.5%
COc1cccc(N2CCN(CC(=O)Nc3ccnn3C3CCCC3)CC2)c1 -19%
COc1ccccc1N1CCN(C(=O)c2ccc(NC3=NC4CS(=O)(=O)CC4S3)cc2)CC1 (stereo not given) -7.3%
CC(c1ccco1)N(C(=O)COc1ccccc1[N+](=O)[O-])c1ccccn1 (stereo not given) 8.2%
CC(=O)N(Cc1cc(=O)[nH]c2ccccc12)c1ccc(C)cc1C 10.4%
COc1cc(/C=N/Nc2ccc(C)cc2)cc(Br)c1O -27.2%
O=C(/C=C/Sc1ncn[nH]1)c1ccc(Cl)cc1 42.7%
CC1C(=O)Nc2ccccc2N1C(=O)c1c(F)cccc1F (stereo not given) -2.1%
Cc1cc(C)c(-c2csc(NC(=O)CCCc3nc4ccccc4c(=O)[nH]3)n2)c(C)c1 -12.5%
Cc1cc(=O)c2ccc(NC(=O)c3ccccc3)cc2[nH]1 3.1%
CC(C)C(=O)Nc1c2c(nn1-c1ccccc1)CSC2 7%
CCN(CC)C(=O)N1CCN(C(=O)c2ccc(C)cn2)CC1 7.5%
O=C(c1ccc(Cl)c(S(=O)(=O)N2CCCCCC2)c1)N1CCN(c2ccc(O)cc2)CC1 2.4%
COCCn1c(C)cc(C(=O)CN2c3cccc4cccc(c34)S2(=O)=O)c1C 18.2%
CC(C(=O)N1CCc2ccccc21)N(C)CC(=O)Nc1ccc(F)cc1 (stereo not given) -12%
COC(=O)c1ccc(C(=O)OC)c(NC(=S)N2CCN(c3cc(Cl)ccc3C)CC2)c1 0.4%
O=S1(=O)CC(N2CCC(Cc3ccccc3)CC2)CN1Cc1ccccc1 (stereo not given) -8.1%
COc1ccc(NC(C(=O)Nc2cccc(C(C)=O)c2)c2ccccc2)cc1 (stereo not given) -4.2%
CC(=O)Nc1ccc(NC(=O)CSCc2cnn(-c3ccccc3)c2-n2cccc2)cc1 11.8%
Cc1ccc(C)c(Cn2nnc3c(=O)[nH]c(C(=O)Nc4ccc(F)cc4)nc32)c1 22.5%
